Some test systems named below: NCI-H23 lung; NCI-H226 lung; NCI-H322M lung; HOP-62 NSCLC; NCI-H460 lung; HOP-92 NSCLC; NCI-H522 lung; A549/ATCC NSCLC; 786-0 renal; COLO 205 colon.
What all share (experiment): NCI-60 one-dose screen, 48 h (100 = growth as untreated, 0 = no growth, -100 = all killed)
What all share (details): 10 µM unless noted

SMILES strings stand for the structures. This is part of a sample that, as a whole, favours compounds with a hit. Of some 83,000 tested, about 20% had one in any assay.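 In brief: 96-well plates, 48 h treatment, single concentration, percent growth endpoint.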 Unmarked numbers belong to inactive results. The source made the active and inactive calls. How the source made its calls: active means growth percent below 10; inactive means the rest.

In the case of `c1ccc(CNc2c3ccccc3nc3ccccc23)cc1`, the growth is 41.2% in the test on NCI-H23 lung; 51.7% with NCI-H226 lung; 46.3% in the test with NCI-H322M lung; 46% in the test with HOP-62 NSCLC; 10.3% in the test with NCI-H460 lung; 25.9% in the test with HOP-92 NSCLC. In addition, the growth was 56.8% in the test with NCI-H522 lung, 28.5% in the test on A549/ATCC NSCLC and 34.3% in the test with 786-0 renal.
On to `CS(=O)(=O)C1=CN(CCO)C(=O)N2CCCN=C12`, for which the growth with NCI-H23 lung is 95.7%; with NCI-H226 lung, 96.6%; in the test with NCI-H322M lung, 93.1%; in the test on HOP-62 NSCLC it was 92.4%; in the test with NCI-H460 lung it was 102%; in the test on HOP-92 NSCLC it was 101%. Also, the growth is 94.8% in the test with NCI-H522 lung, 98.7% with A549/ATCC NSCLC and 99.5% with 786-0 renal.
Consider `CC(C)CCC[C@@H](C)[C@H]1CC[C@H]2[C@@H]3CC=C4C[C@@H](C(C(=O)O)C(=O)O)CC[C@]4(C)[C@H]3CC[C@]12C`, for which the growth in the test on NCI-H23 lung was -48% (active); in the test with NCI-H226 lung, -62.9% (active); in the test on NCI-H322M lung, -0.312% (active); in the test with HOP-62 NSCLC, -54.8% (active); in the test with NCI-H460 lung, -71.5% (active); in the test with HOP-92 NSCLC it was 8.17% (active). For the same molecule, the results for the growth with NCI-H522 lung, with A549/ATCC NSCLC and in the test with 786-0 renal were -28.7% (active), -51.7% (active) and -58.6% (active), respectively.
Turning to `O=C(Nc1ccc(-c2nc(N3CCOCC3)c3cccn3n2)cc1)Nc1cccnc1`, the growth in the test with NCI-H23 lung is 17.2%; in the test with NCI-H226 lung it was -5.75% (active); in the test on NCI-H322M lung it was 0.902% (active); with HOP-62 NSCLC it was -3.37% (active); with NCI-H460 lung, 7.47% (active); in the test with HOP-92 NSCLC, -22.5% (active). Further, the growth in the test with NCI-H522 lung was 4.32% (active); with A549/ATCC NSCLC, 0.989% (active); in the test with 786-0 renal it was -12.7% (active).
Regarding `O=S(=O)(Nc1ccccc1)c1ccc(C2CC3(Cl)C(Cl)=C(Cl)C2(Cl)C3(Cl)Cl)cc1` (configuration not stated), the growth is 22.1% in the test with NCI-H23 lung; 74.3% in the test with NCI-H226 lung; 61.5% in the test on NCI-H322M lung; 51.4% in the test with HOP-62 NSCLC; 21.1% in the test on NCI-H460 lung; -10.3% (active) in the test with HOP-92 NSCLC. Also, the growth was 29.9% with NCI-H522 lung, 30.2% with A549/ATCC NSCLC, 32.4% in the test with 786-0 renal and 29.2% in the test with COLO 205 colon.
Take `C[C@]12CC[C@@H]3c4ccc(O)c([N+](=O)[O-])c4CC[C@H]3[C@@H]1CCC2=O`: the growth is 95.7% in the test with NCI-H23 lung; 95.7% in the test with NCI-H226 lung; 99% in the test on NCI-H322M lung; 104% with HOP-62 NSCLC; 112% in the test on NCI-H460 lung; 86.6% in the test on HOP-92 NSCLC. Besides, the growth in the test on NCI-H522 lung is 85.8%; in the test on A549/ATCC NSCLC, 102%; with 786-0 renal, 90.1%.
On to `Clc1ccc2c(c1)N(c1ncnc3ccc(-c4cnc5[nH]ncc5c4)cc13)CC2`, for which the growth in the test with NCI-H23 lung is 52.5%; in the test with NCI-H226 lung, 24.4%; in the test on NCI-H322M lung, 11.8%; in the test with HOP-62 NSCLC, 24.4%; in the test on NCI-H460 lung, 20.1%; in the test with HOP-92 NSCLC, -1.84% (active). Besides, the growth in the test with NCI-H522 lung was 40.2%; in the test with A549/ATCC NSCLC it was 6.23% (active); with 786-0 renal, 18.1%; with COLO 205 colon it was 31.1%.
As to `Cc1ccc(-c2nc3nc(-c4ccccc4)nc(N4CCNCC4)c3o2)cc1`, the growth in the test on NCI-H23 lung was -73.7% (active); with NCI-H226 lung it was -68.6% (active); in the test on NCI-H322M lung, -95.9% (active); with HOP-62 NSCLC, -92.9% (active); in the test on NCI-H460 lung it was -72.4% (active); with HOP-92 NSCLC it was -73.5% (active). Besides, the growth in the test on NCI-H522 lung was -79.2% (active); with A549/ATCC NSCLC, -84.5% (active); with 786-0 renal, -84.5% (active).
Take `O=C1c2c(c3c4ccc(Br)cc4oc3c3[nH]c4ccccc4c23)C(=O)N1O`: the growth in the test with NCI-H23 lung is 22.7%; in the test on NCI-H226 lung, 61.7%; with NCI-H322M lung, 59.7%; in the test on HOP-62 NSCLC it was 29.3%; in the test on NCI-H460 lung, 10.7%; with HOP-92 NSCLC it was -2.77% (active). In addition, the growth in the test with NCI-H522 lung was 6.86% (active); in the test with A549/ATCC NSCLC, 64.3%; in the test with 786-0 renal it was 84.8%.
As to `COc1ccc2cc(C(=O)c3coc4ccc(O)cc34)ccc2c1`, the growth in the test with NCI-H23 lung is 96%; in the test on NCI-H226 lung, 104%; with NCI-H322M lung, 95.8%; with HOP-62 NSCLC, 94.9%; in the test on NCI-H460 lung, 105%; in the test with HOP-92 NSCLC, 95.4%. In addition, the growth in the test with NCI-H522 lung was 72.9%; in the test with A549/ATCC NSCLC, 92.8%; in the test on 786-0 renal, 94.1%.
In the case of `C=C1C(=O)O[C@H]2[C@H]1CC/C(COC(=O)NCc1ccc(Cn3c(=O)sn(CCI)c3=O)cc1)=C\CC[C@@]1(C)O[C@@H]21`, the growth is 88.5% in the test on NCI-H23 lung; 85.7% in the test on NCI-H226 lung; 96.4% with NCI-H322M lung; 114% in the test on HOP-62 NSCLC; 98.1% in the test on NCI-H460 lung; -19% (active) in the test on HOP-92 NSCLC. Moreover, the figures for the growth in the test on NCI-H522 lung, in the test on A549/ATCC NSCLC and in the test with 786-0 renal were -92.8% (active), 108% and 59.6%, respectively.
In the case of `O=c1oc2ccc([N+](=O)[O-])cc2cc1Br`, the growth was 107% with NCI-H23 lung; 98.4% with NCI-H226 lung; 108% with NCI-H322M lung; 104% in the test on HOP-62 NSCLC; 107% in the test with NCI-H460 lung; 83.7% in the test on HOP-92 NSCLC. The values for the growth in the test on NCI-H522 lung, with A549/ATCC NSCLC and in the test on 786-0 renal were 97.9%, 108% and 112%, respectively.
In the case of `COc1cnc2c(c1)C(=O)c1c-2n(CCCNCCO)c(=O)c2ccncc12`, the growth in the test with NCI-H23 lung was 1.25% (active); in the test with NCI-H226 lung it was -43.9% (active); with NCI-H322M lung, -2.47% (active); with HOP-62 NSCLC, 9.4% (active); in the test on NCI-H460 lung, -41.6% (active); in the test with HOP-92 NSCLC, 20.8%. For the same molecule, the growth is -30.2% (active) in the test on NCI-H522 lung, 7.92% (active) with A549/ATCC NSCLC and 12.3% with 786-0 renal.
Turning to `CCCCOC(=O)OCc1cc(=O)c(O)co1`, the growth in the test on NCI-H23 lung is 95.3%; with NCI-H226 lung it was 94.3%; with NCI-H322M lung, 94.1%; with HOP-62 NSCLC, 109%; in the test with NCI-H460 lung, 101%; in the test with HOP-92 NSCLC, 107%. Also, the growth in the test on NCI-H522 lung was 91.1%; with A549/ATCC NSCLC, 102%; in the test with 786-0 renal, 98.6%.
For `Cc1cc(Cl)ccc1Nc1nc(C(F)(F)F)ccc1C(=O)N/N=C/c1ccc([N+](=O)[O-])cc1`, the growth in the test with NCI-H23 lung is -1.74% (active); in the test on NCI-H226 lung it was 6.08% (active); in the test on NCI-H322M lung it was -18.6% (active); with HOP-62 NSCLC, -33.6% (active); in the test with NCI-H460 lung, -34.3% (active); in the test on HOP-92 NSCLC, -31.6% (active). Moreover, the growth with NCI-H522 lung was -13.3% (active); in the test with A549/ATCC NSCLC, -15.3% (active); in the test with 786-0 renal, -61.2% (active).
